Source: PubChem BioAssay
The source made the active and inactive calls.

How the values were obtained:
[1] = tested on: Plasmodium falciparum Sir2 (PF13_0152, Sir2A); assay: Plasmodium falciparum Sir2A binding compounds – biochemical, small-molecule microarray, 635 nm fluorescence, primary screen (AID 1098); details: fluorescence 635 nm, higher = more signal;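 also: score merges spot fluorescence intensity with its signal-to-noise ratio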
[2] = probe aDKK1 binding to arrayed compounds – biochemical, biotinylated probe, 635/667 nm fluorescence, primary screen (AID 1099); details: small-molecule microarray, higher = more signal;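 also: score merges 667nm spot fluorescence with signal to noise across triplicate slides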
[3] = probe aCHRDL2 binding to arrayed compounds – biochemical, biotinylated probe, 635/667 nm fluorescence, primary screen (AID 1100); details: small-molecule microarray, higher = more signal
[4] = change in splice reporter luminescence, either direction, cell-based, HEK293, spliceosome inhibition project, primary screen (AID 1101); details: HEK293 splicing luciferase reporter, 24 h, higher = more signal, called active from +8 up or from −8 down;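 also: HEK293 cells carrying a splicing-competent luciferase reporter gene; test concentration not given here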
[5] = biological target: Fibroblast growth factor 10 (Homo sapiens) (UniProt O15520); assay: compounds binding fibroblast growth factor 10 – biochemical, small-molecule microarray, 635 nm fluorescence, primary screen (AID 1102); details: FGF10 binding, fluorescence 635 nm, higher = more signal
[6] = tested on: glycogen synthase kinase-3 (GSK3A per assay name; protocol says GSK3B); assay: compounds binding glycogen synthase kinase-3 – biochemical, small-molecule microarray, 635 nm fluorescence, GSK3A, primary screen (AID 1103); details: fluorescence 635 nm, higher = more signal; also: the record names both GSK3A and GSK3B
[7] = biological target: Epidermal growth factor receptor (Homo sapiens) (UniProt P00533); assay: compounds binding epidermal growth factor receptor – biochemical, small-molecule microarray, 635 nm fluorescence, primary screen (AID 1104); details: EGFR binding, higher = more signal;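 also: score merges 667 nm emission intensity with spot signal to noise over triplicate slides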
[8] = biological target: Follistatin-related protein 3 (Homo sapiens) (UniProt O95633); assay: compounds binding follistatin-related protein 3 – biochemical, small-molecule microarray, 635 nm fluorescence, primary screen (AID 1105); details: FSTL3 binding, higher = more signal;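 also: score merges emission near 667 nm and signal to noise per printed spot across three slides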
[9] = biological target: Dickkopf-related protein 1 (Homo sapiens) (UniProt O94907); assay: small molecules binding DKK1 protein – biochemical, small-molecule microarray, 635 nm fluorescence scan, primary screen (AID 1106); details: higher = more signal;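 also: score merges emission near 667 nm with signal to noise over three replicate slides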
[10] = tested on: Inhibin beta A chain (activin A); assay: small molecules binding activin A – biochemical, small-molecule microarray, 635 nm fluorescence scan, primary screen (AID 1107); details: INHBA, higher = more signal;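 also: mouse activin A protein probed at 4.33 µg/mL on printed slides; score merges bound-protein fluorescence near 667 nm with spot signal-to-noise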
[11] = tested on: Human papillomavirus type 1a protein E7 (residues 44-93); assay: small molecules binding HPV E7 44-93 – biochemical, small-molecule microarray, residues 44-93, 635 nm fluorescence, primary screen (AID 1108); details: fluorescence 635 nm, higher = more signal;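 also: E7 fragment applied at 1 µg/mL in TBST for 1 h at 4 C; score combines spot fluorescence with its signal to noise ratio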
[12] = hepatitis C replication reporter changes, two-sided – Huh7 cells, luciferase reporter, HCV replication inhibitor project, primary screen (AID 1109); details: Huh7 HCV replicon luciferase reporter, 48 h; higher = more signal;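 also: huh7 hepatoma cells harbouring a luciferase neomycin HCV replicon reporter; luciferase luminescence as measure of HCV replicon replication; test concentration not given here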
[13] = biological target: Left-right determination factor 2 (Homo sapiens) (UniProt O00292); assay: small molecules binding LEFTY2 protein – biochemical, small-molecule microarray, 635 nm fluorescence scan, primary screen (AID 1110); details: higher = more signal
[14] = biological target: Calmodulin-1 (Homo sapiens) (UniProt P0DP23); assay: small molecules binding calmodulin-1 with EGTA – biochemical, small-molecule microarray, Cy5-labelled CALM1, profiling panel (AID 1111); details: Cy5-CALM1 binding fluorescence, higher = more signal;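 also: labelled calmodulin applied in Tris saline Tween buffer holding calcium plus EGTA and DTT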
[15] = biological target: Calmodulin-1 (Homo sapiens) (UniProt P0DP23); assay: small molecules binding Ca-loaded calmodulin-1 – biochemical, small-molecule microarray, Cy5-labelled CALM1, plus calcium, artefact control for SMM control-protein annotation, profiling panel (AID 1112); details: Cy5-CALM1 binding fluorescence, higher = more signal;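 also: score merges spot fluorescence with signal to noise from triplicate slides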
[16] = probe aWnt5a binding to arrayed compounds – biochemical, biotinylated probe, 635/667 nm fluorescence, primary screen (AID 1113); details: small-molecule microarray, higher = more signal;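 also: score merges 667 nm fluorescence intensity with signal-to-noise per printed feature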
[17] = probe aShh binding to arrayed compounds – biochemical, biotinylated probe, 635/667 nm fluorescence, primary screen (AID 1114); details: small-molecule microarray, higher = more signal;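 also: probe is biotin-labelled aShh protein from a stem cell growth factor screen; measures binding of labelled protein to compounds printed on the slide; score merges feature fluorescence at 667 nm with signal-to-noise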
[18] = probe aNog binding to arrayed compounds – biochemical, biotinylated probe, 635/667 nm fluorescence, primary screen (AID 1115); details: small-molecule microarray, higher = more signal;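 also: probe is biotinylated aNog protein used at 0.15 µg/mL for 1 h at 4 C; z-score combines 667 nm fluorescence of each spot with its signal to noise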
[19] = biological target: Torsin-1A-interacting protein 1 (Homo sapiens) (UniProt Q5JTV8); assay: compound microarray binding of lysate hLAP1 – cell lysate, small-molecule microarray, COS7 lysate, 635/667 nm fluorescence, primary screen (AID 1116); details: 635 nm fluorescence, higher = more signal
[20] = biological target: Alpha-bungarotoxin (Bungarus multicinctus) (UniProt P60615); assay: compounds binding labelled alpha-BTX control protein – biochemical, small-molecule microarray, Alexa647 label, 635/667 nm fluorescence, artefact control for SMM control protein annotation, profiling panel (AID 1117); details: alpha-BTX-A647 binding fluorescence, higher = more signal
Alpha-bungarotoxin (Bungarus multicinctus), sequence (P60615 whole entry, looked up): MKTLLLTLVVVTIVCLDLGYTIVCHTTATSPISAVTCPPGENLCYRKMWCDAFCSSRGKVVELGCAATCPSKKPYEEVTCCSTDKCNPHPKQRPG

Left-right determination factor 2 (Homo sapiens), sequence (O00292 whole entry, looked up): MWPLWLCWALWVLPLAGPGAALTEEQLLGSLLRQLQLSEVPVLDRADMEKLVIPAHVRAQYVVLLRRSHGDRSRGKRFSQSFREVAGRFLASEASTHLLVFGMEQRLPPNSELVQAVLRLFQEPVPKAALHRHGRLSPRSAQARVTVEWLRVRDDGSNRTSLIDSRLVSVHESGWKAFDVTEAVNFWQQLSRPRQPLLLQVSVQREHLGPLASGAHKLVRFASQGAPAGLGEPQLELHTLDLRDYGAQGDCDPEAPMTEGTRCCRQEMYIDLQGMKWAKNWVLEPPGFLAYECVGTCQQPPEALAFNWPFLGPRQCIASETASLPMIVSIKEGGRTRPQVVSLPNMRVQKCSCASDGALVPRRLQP
Dickkopf-related protein 1 (Homo sapiens), sequence (O94907 whole entry, looked up): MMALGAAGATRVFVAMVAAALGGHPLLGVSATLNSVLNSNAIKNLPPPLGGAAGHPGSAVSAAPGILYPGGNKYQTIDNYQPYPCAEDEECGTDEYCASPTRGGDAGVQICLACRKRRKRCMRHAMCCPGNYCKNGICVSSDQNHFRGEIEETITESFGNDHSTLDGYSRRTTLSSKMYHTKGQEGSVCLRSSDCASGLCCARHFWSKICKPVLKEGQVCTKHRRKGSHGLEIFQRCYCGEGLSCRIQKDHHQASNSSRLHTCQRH
Follistatin-related protein 3 (Homo sapiens), sequence (O95633 whole entry, looked up): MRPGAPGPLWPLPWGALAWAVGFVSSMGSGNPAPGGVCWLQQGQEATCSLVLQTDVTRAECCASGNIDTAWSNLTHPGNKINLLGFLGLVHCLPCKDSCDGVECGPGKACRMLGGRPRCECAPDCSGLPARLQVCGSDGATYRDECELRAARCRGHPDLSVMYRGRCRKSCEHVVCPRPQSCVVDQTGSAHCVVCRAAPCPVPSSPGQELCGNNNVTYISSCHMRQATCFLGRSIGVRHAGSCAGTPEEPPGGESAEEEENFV
Torsin-1A-interacting protein 1 (Homo sapiens), sequence (Q5JTV8 whole entry, looked up): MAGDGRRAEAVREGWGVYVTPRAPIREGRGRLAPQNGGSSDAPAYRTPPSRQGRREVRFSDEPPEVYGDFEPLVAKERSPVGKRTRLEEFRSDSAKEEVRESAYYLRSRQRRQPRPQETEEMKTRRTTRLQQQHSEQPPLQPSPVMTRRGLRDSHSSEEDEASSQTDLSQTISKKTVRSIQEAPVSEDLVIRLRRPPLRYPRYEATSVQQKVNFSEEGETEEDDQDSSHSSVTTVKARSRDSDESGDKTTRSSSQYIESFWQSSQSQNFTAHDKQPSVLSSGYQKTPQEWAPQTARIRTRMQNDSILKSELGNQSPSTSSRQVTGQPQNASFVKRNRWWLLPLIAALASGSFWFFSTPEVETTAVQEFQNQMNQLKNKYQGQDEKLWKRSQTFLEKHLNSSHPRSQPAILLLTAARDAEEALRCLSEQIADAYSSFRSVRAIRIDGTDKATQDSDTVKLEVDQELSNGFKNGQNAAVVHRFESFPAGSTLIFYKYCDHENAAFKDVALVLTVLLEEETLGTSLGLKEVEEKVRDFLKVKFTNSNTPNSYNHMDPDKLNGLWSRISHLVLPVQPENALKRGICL
Fibroblast growth factor 10 (Homo sapiens), sequence (O15520 whole entry, looked up): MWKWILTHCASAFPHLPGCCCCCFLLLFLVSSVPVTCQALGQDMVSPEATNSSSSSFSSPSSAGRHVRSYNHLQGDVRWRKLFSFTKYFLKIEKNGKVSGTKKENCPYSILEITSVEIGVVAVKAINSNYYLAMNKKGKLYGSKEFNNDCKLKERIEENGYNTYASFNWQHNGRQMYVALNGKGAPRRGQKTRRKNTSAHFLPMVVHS
Epidermal growth factor receptor (Homo sapiens), sequence (P00533 whole entry, looked up): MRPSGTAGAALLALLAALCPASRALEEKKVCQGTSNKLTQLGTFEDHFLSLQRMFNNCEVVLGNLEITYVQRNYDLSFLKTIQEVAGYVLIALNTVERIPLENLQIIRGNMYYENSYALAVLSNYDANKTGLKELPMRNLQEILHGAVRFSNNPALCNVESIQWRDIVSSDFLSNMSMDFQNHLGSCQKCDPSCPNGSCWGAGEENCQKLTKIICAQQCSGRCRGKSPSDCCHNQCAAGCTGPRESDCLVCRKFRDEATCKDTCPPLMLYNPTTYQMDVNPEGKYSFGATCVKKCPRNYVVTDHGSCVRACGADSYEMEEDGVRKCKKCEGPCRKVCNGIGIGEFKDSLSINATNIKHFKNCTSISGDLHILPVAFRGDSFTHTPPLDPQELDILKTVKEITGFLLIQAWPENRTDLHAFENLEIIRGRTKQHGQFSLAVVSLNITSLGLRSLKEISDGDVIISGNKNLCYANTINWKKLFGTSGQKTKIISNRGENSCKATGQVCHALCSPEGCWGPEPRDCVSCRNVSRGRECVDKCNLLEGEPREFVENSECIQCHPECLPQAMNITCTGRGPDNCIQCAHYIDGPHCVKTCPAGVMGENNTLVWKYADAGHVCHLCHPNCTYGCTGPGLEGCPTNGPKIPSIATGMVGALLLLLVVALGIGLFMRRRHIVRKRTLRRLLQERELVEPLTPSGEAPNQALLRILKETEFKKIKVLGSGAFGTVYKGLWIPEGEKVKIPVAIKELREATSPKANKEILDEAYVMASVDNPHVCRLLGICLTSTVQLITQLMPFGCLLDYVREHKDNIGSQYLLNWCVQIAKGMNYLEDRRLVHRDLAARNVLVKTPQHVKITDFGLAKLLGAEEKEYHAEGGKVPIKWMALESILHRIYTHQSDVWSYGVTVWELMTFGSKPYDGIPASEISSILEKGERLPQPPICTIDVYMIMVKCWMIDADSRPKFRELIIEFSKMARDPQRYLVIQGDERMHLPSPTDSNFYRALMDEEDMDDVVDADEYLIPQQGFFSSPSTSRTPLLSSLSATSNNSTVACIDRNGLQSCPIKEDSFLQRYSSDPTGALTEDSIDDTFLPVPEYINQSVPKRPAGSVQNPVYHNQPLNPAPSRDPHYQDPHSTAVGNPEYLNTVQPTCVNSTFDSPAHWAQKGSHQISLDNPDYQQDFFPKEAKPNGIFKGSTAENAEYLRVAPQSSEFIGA

Structure (SMILES)	composite z-score [1]	composite z-score [2]	composite z-score [3]	z-score [4]	composite z-score [5]	composite z-score [6]	composite z-score [7]	composite z-score [8]	composite z-score [9]	composite z-score [10]	composite z-score [11]	z-score [12]	composite z-score [13]	composite z-score [14]	composite z-score [15]	composite z-score [16]	composite z-score [17]	composite z-score [18]	composite z-score [19]	composite z-score [20]
COCCOC(=O)N1C(=O)[C@@]2(c3cc(C#Cc4ccc(OC)cc4)ccc31)[C@H](c1ccc(O)cc1)N1[C@H](c3ccccc3)[C@H](c3ccccc3)OC(=O)[C@H]1[C@@H]2C(N)=O	1.49	-0.0422	-0.21	-1.95 (inactive)	1.1	1.25	0.655	1.4	0.56	0.213	1.44	-2.02	0.599	1.06	-0.139	0.0045	0.149	-0.694	0.743	1.16
C#C[C@@H](CC)O[Si](C#Cc1ccc(Oc2ccccc2)cc1)(C(C)C)C(C)C	0.301	-0.137	-0.225	-1.17 (inactive)	0.706	0.777	0.185	0.773	0.125	0.0324	1.1	-0.715	0.341	-0.0885	-0.657	-0.0963	-0.0533	-0.254	0.368	0.0826
CC(CCN1CCc2nc(-c3ccccc3)c(-c3ccccc3)cc2C1)=NO[C@H](C)c1cn([C@@H]2COC[C@H]2O)nn1	1.1	-0.182	-0.432	0.611 (inactive)	0.215	0.403	0.0515	0.343	0.0546	0.763	1.35	-0.883	0.0738	-0.307	-0.46	-0.0685	-0.0553	-0.025	0.438	0.872
C[C@@H]1CC[C@H]2C(=O)O[C@H](COc3ccc(C(C)(C)C)cc3)CN2[C@H]1c1ccc(Br)cc1	0.751	-0.136	-0.299	0.148 (inactive)	-0.0611	-0.533	-0.287	-0.175	0.0539	0.352	-0.387	0.0366	0.113	-0.11	0.347	0.721	-0.415	-0.514	-0.15	0.323
COC(=O)[C@@H]1CCCN1C(=O)[C@@H](C)CO	0.42	-0.0908	-0.445	-0.74 (inactive)	0.601	1.24	0.524	0.592	0.547	-0.198	0.946	0.868	0.344	0.49	0.0051	-0.0566	-0.2	0.141	0.451	1.13
COc1ccc(O[C@H]2C=C[C@@H](c3ccccc3)O[C@@H]2COC(=O)CCC(C)=NOCC[C@@H]2C=C[C@H](OC(C)=O)[C@@H](COC(C)=O)O2)cc1	0.868	-0.0184	-0.483	-0.484 (inactive)	-0.249	-0.362	0.275	0.415	0.371	1.22	-0.119	-1.1	0.347	-1.02	-1.27	0.0495	0.199	0.0301	0.781	-0.0704
